# Results reported in the supplement of paper PMC6555819.
# Experiments:
# Test in all cases: PBM binding z-score (relative to random genomic background probes); higher = stronger binding; sequences stand for … in GC…GCGATTGACAGCGTAGAATGAAGG
# [1] = system: RARb homodimer (NR concentration 270 nM)
# How it was run: (§1)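 Binding buffer was PBS pH 7.4 with 2% milk, 0.02% Triton X-100, 1 mM DTT, 0.2 mg/mL BSA and 0.4 mg/ml salmon testes DNA. In it, ligand-free nuclear receptor dimers were incubated 1 h on custom Agilent 4×180K protein-binding microarrays carrying double-stranded probes. Antibodies against each partner (one per run) detected binding, and z-scores were calculated against random background probes after regression normalization of scanned fluorescence.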
# [2] = system: RARg:RXRa (NR concentration 270 nM, RXRa partner concentration 90 nM)
# How it was run: as §1
# [3] = system: RARg homodimer (NR concentration 270 nM)
# How it was run: as §1
# [4] = system: RXRa DBDmut IVT, anti-RXR (DBD mutation: RXRa K156A/R161A, NR concentration 90 nM)
# How it was run: as §1
# [5] = system: RXRa homodimer (NR concentration 180 nM)
# How it was run: as §1
# [6] = system: THRa:RXRa (NR concentration 90 nM, RXRa partner concentration 90 nM)
# How it was run: as §1
# [7] = system: THRa homodimer (NR concentration 90 nM)
# How it was run: as §1
# [8] = system: VDR homodimer (NR concentration 270 nM)
# How it was run: as §1
Sequence,PBM binding z-score [1],PBM binding z-score [2],PBM binding z-score [3],PBM binding z-score [4],PBM binding z-score [5],PBM binding z-score [6],PBM binding z-score [7],PBM binding z-score [8]
CCTACTGGGCCAAAGGTCATGGATTCCAATGCTC,4.97,6.18,5.26,0.383,6.66,3.73,1.02,1.54
CAAACTAGATCACCGGAAGGTCAAAGTCCGCATG,4.03,4.08,2.88,0.674,3.47,2.76,1.06,2.12
TCCATTAGTTGAAGGGCAACCGACGAGTCCGTTT,1.47,0.679,0.586,1.9,1.05,0.553,0.351,1.57
ATCGAAAGGTCGTGAGGTGAGTATGCAGAAAGGC,3.26,4.63,4.17,1.02,5.27,3.56,1.71,0.782
TCTGCTAGGTGAACGATGGTCAGCTAATCTGCTA,0.159,0.144,0.337,-0.282,0.0585,0.529,-0.885,-0.782
CCTACTGGGCCGCGAAAGGTCATTGATTCAGTGA,4.47,4.49,3.88,0.701,5.19,3.25,0.433,2.12
CCGACTGGGGGATAAGGTTACCATAAGCCAGCCC,1.05,1.12,0.756,-0.00884,1.21,2.51,2.11,0.491
ATCTCTAGGTAAAGATAGTTCAGAGAATGCAAAT,0.692,0.65,0.767,-0.136,0.482,0.724,0.0734,0.51
CCTCGGAGGACCACAGGAGGTCAGAGCTGCCAGA,3.17,2.2,2.01,-0.446,1.85,2.76,0.73,0.746
CAAACAAGGTCAAGGTCAAAGTCGGTTTGTGCCA,5.74,–,7.76,4.13,–,4.6,4.5,5.71
ATCGAAAGGTCTTGAGGTGAGTATACAGAAAGGC,1.41,1.77,1.87,-0.483,1.48,2.34,1.21,-0.0653
AGAATGAGGTTATCAAGATCAGGGAATTGCGGTC,1.07,1.5,1.12,1.46,2.19,2.49,0.835,0.805
CCGAGTAGGTCATGGGGCATTCAGGCAACGGTGA,3.25,4.34,4.44,0.881,3.87,2.45,0.499,0.642
CAACCTAGGTCAAAGGTCAAAGTCGAGCCAACCA,5.33,9.2,7.77,3.16,10.1,5.01,1.81,3.91
AGAATGAGGTTATTAAGATCAGGGACTTGCGGTC,0.973,1.12,0.814,1.92,1.82,2.09,0.617,1.36
CGAACAAGGTCAGAACAGGACAGTGAAGGATGAT,3.28,4.38,4.86,2.29,3.5,4.28,1.11,1.14
CAAACTAGTTCAAAGGTCAAAGTCGAGCCAACCA,4.9,7.49,6.13,3.58,9.59,4.16,1.06,3.89
CTCGAAAGGTCGTGCTCCGGTGAGTATACCAAAC,3.04,5.03,3.94,2.08,5.18,3.06,0.517,1.26

Sequence,PBM binding z-score [1],PBM binding z-score [2],PBM binding z-score [3],PBM binding z-score [4],PBM binding z-score [5],PBM binding z-score [6],PBM binding z-score [7],PBM binding z-score [8]
TGAATGAGGTTATAAGATCAGGGACCGTTGCAAA,0.518,1.43,0.648,0.574,1.83,1.75,0.103,0.401
TAGCCTAGGTCATGCGGGCAAGTATAGTGTCGGC,3.16,4,4.38,0.563,3.03,2.89,0.9,0.528
TCGAATAGGTTAGTCGGGGCATTCAGCCAACATA,0.708,0.415,0.436,0.913,0.583,1.46,0.0462,0.528
AGTCAATGTTCATCTAGGTAACGTAAGATATGCT,-0.0821,0.125,0.41,0.291,0.0893,0.616,0.345,-0.282
CAAACTAGGTCATCCAGGACAGTGAATACATTGA,3.12,4.15,4.93,2.37,3.09,3.76,2.38,2.21
CAAACTAGGTCAAGAGGTAAAAGTCCGCTTCCCG,3.32,4.71,4.74,1.44,3.45,2.99,1.2,0.657
ATCTCTAAGTAAAGTTCAGTGAAAGATCGATAGA,2.32,1.98,2.42,1.71,1.26,0.85,-0.131,2.32
CGTCAAAGTTCAACTAAGGTAATGTAAAGCACGC,4.29,5.86,6.53,4.51,5.18,5.18,1.31,3.69
ACTATTCGTTGACTTAGGGCAACCGATACGACGC,0.887,0.792,0.996,0.445,0.633,0.912,0.963,0.261
TCTCGGAGGCCACGAAAGGTCAGAGCTCGACATC,4.92,4.88,5.06,0.746,4.3,4.02,0.552,0.735
CCGACTGGGGCAGAAAGGTTAGCATACCATCCGG,1.74,0.906,0.862,-0.65,0.988,0.31,-0.682,-0.346
CAAACAAGGTCAAGAGGTCAAAGTCCGCTTCCCG,6.24,–,8.91,3.92,–,–,3.28,5.74
AGTCAAAGTTCACTAGTTAACGTAAGATTCAGCT,3.6,4.87,5.57,4.26,3.7,1.45,-0.514,4.04
CTACTAAGGTGAACAAGGTCGTTGATTACTATTC,2.33,2.35,1.64,1.81,2.34,3.61,2.82,2.67
TCATATGGGTAAAAGGTGAAAGTCGGTGTGGTAA,1.98,1.7,0.446,1.05,2.64,1.46,0.164,-0.0613
ATCGAAATGTCGAAGGTGAGTATACCCACCCGAA,-0.167,0.233,0.587,-0.753,0.434,-0.023,-0.43,-0.0115
AGAACGAGGGCAATGAGTTGATATCACGGGTGGC,1.12,1.33,1.45,2.15,1.2,1.17,-0.128,2.71
ATATGTAGGTTAAGGGTCATCCAGGTTGGTTCGC,4.18,5.45,4.39,1.99,6.92,3.69,1.82,3.82
